# Experimental data from paper PMC9574860, “Chemical Toolkit for PARK7: Potent, Selective, and High-Throughput” (Journal of Medicinal Chemistry, 2022).
# Out of some 7,900 compounds screened, about 400 (5.1%) showed an effect of 50% or more. This excerpt belongs to a sample that is enriched for strong results.
# Biological target: Parkinson's disease protein 7 (PARK7/DJ1) (human, UniProt Q99497)
# Test: primary screen, percent inhibition; read as competition with a fluorescent probe by fluorescence polarization; higher = more effect of the substance
# Details: 100 µM
# Procedure, shortened: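 Fluorescence-polarization probe displacement (JYQ-107, 20 nM final, 2 h) after 2 h preincubation of PARK7 (0.2 μM final) with each fragment at 100 μM final. Read-out ex/em 480/520 nm; remaining activity derived from FP signal loss relative to reference controls.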
# Chain of Parkinson's disease protein 7 (PARK7/DJ1) (Q99497 whole entry, looked up): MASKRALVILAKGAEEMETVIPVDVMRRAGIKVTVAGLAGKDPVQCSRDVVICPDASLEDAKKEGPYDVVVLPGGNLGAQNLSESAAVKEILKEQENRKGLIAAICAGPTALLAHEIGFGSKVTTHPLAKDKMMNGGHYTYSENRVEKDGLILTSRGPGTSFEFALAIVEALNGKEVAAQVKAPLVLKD
row,Compound,Inhibition % [%]
1,CN1CCC(CNc2ccc(C#N)nc2)CC1,1.29
2,Cc1cc(C)n(CCCNc2ccnc(C#N)c2)n1,3.45
3,Cc1ccc(S)nc1,7.53
4,Cc1cc(S(N)(=O)=O)cc(NC(=O)CCl)c1C,2.37
5,C=CC(=O)N1CCC(c2nccn2C)C1 (stereo not drawn),5.02
6,OB(O)C1=CCN(Cc2cc3n(n2)CCC3)CC1,33.1
7,O=C1OCCC1Sc1nnc(-c2cccs2)o1 (stereo not drawn),21.8
8,Cc1ccccc1CN(C)C(=O)CCl,56.6
9,O=S(=O)(F)c1ccc(S(=O)(=O)Nc2ncccc2Cl)cc1,32.9
10,CC1CC(Sc2ncnc3ccccc23)C(=O)O1 (stereo not drawn),4.79
11,O=c1onc(-c2cccnc2)n1C1C=CCCC1 (stereo not drawn),54.8
12,CCCC(=O)NC1CCCN(c2ccc(C#N)nc2)C1 (stereo not drawn),5.26
13,O=C(O)c1cc(S(=O)(=O)F)cs1,90
14,O=C(CCl)Nc1ccc(OC(F)F)c(Cl)c1,45.8
15,C=CC(=O)NC1(C2CC2)CCOCC1,7.04
16,O=C(c1ccccc1)N1CCC(CCl)C1 (stereo not drawn),2.86
17,O=C1OCCC1n1nnc(-c2ccc(F)cc2)n1 (stereo not drawn),4.53
18,N#Cc1ncccc1N1CCC=C(F)C1,20.1
19,N#Cc1ccc(Cl)cn1,8.27
20,O=C(Nc1ccc(CNC(=O)n2ccnc2)cc1)C1CC1,92.1
21,CNC(=O)Nc1ccc(S(=O)(=O)F)cc1,22.2
22,CC(C)(C)Nc1cc(F)c(S(=O)(=O)F)cc1N,7.67
23,CC1CCCN(C(=O)C=Cc2cnc3ccccc3n2)C1 (stereo not drawn),9.42
24,O=C(O)c1ccc(CS)cc1,17.3
25,O=C(CCl)N1CCC(c2ccccc2)=N1,90.5
26,C=CC(=O)N1CC(S(=O)(=O)c2ccccc2F)C1,5.39

row,Compound,Inhibition % [%]
1,Cc1ccc(NC(=O)CCl)cc1F,48.3
2,O=S(=O)(F)c1ccc2c(c1)NCC2,26.6
3,O=C(CCl)NC(=O)NCCc1cccs1,11.2
4,O=C(NCCS(=O)(=O)F)c1ccccc1,13.4
5,C=CC(=O)N1CCCCC1c1nc2ccccc2o1 (stereo not drawn),7.43
6,O=C(CCl)Nc1cccnc1N1CCCC1,18.8
7,NC(=O)C1CCCCN1C(=O)CCl (stereo not drawn),12.3
8,O=S(=O)(F)c1cccc(S(=O)(=O)Nc2ncccn2)c1,16.8
9,O=C(CCl)NC(=O)c1ccco1,22.8
10,COC(=O)c1cccc(S(=O)(=O)F)n1,7.02
11,C=CC(=O)NC(C)c1csnn1 (stereo not drawn),10
12,C=CC(=O)N1CCOc2ccccc21,9.1
13,CN(C)C(=O)c1csc(C(=O)CCl)c1,67.8
14,C=CC(=O)Nc1cc2ccccc2nn1,95
15,Cl.O=S(=O)(F)CCC1CCCCN1 (stereo not drawn),1.97
16,CCN(Cc1ccc2c(c1)OCO2)C(=O)CCl,9.14
17,C=CC(=O)N1CC(Cc2cccc(C)c2)C1,6.59
18,Cc1ccc(C#N)nc1N1CCCOC(C)C1 (stereo not drawn),42.8
19,Cl.O=C(CCl)Nc1ccccn1,14.1
20,O=c1[nH]c(-c2cccc(S(=O)(=O)F)c2)nc2sc3c(c12)CCC3,88.5
21,O=C(CCl)Nc1cc(Cl)ccc1C(=O)O,47.9
22,NC(=O)CCN(C(=O)CCl)c1ccccc1,67.4
23,O=C(CCl)NCCc1ccc(Cl)cc1,41.2
24,O=c1[nH]c(=O)n(CCC2OCCO2)cc1Cl,5.36
25,N#CC(=Cc1ccccc1)C(=O)Nc1nncs1,3.58
26,O=C(CCl)Nc1ccc2[nH]c(C(F)(F)F)nc2c1,45

row,Compound,Inhibition % [%]
1,O=C(c1ccccc1)N1CCCC(S(=O)(=O)F)C1 (stereo not drawn),32.4
2,CCOC(=O)N1CCN(C(=O)CCl)CC1,67.8
3,O=C(CCCl)N1CCN(c2ccccn2)CC1,12.9
4,COc1cccc(NC(=O)CN(C)C(=O)CCl)c1,95.9
5,O=C(O)c1coc(C(=O)CCl)c1,96.1
6,CC1(C)OB(c2cccc3c2CCC3)OC1(C)C,3.3
7,COc1ccc(NC(=O)NC(=O)CCl)cc1,1.55
8,O=C1OCCC1Sc1ncnc2ccsc12 (stereo not drawn),3.13
9,O=C(CCl)NC(=O)Nc1ccc2c(c1)OCCCO2,7.15
10,Cl.O=C(CCl)N1CCN(c2cccc(Cl)c2)CC1,44.3
11,CC1(C)OB(c2ccnn2-c2ccccc2)OC1(C)C,14.9
12,COc1ccc(N2CCN(C(=O)CCl)CC2)cc1,28.8
13,O=C(C1CCOCC1)N1CCCC(S(=O)(=O)F)C1 (stereo not drawn),8.98
14,COc1ccc(NS(=O)(=O)C=Cc2ccccc2)cc1,1.18
15,CN(c1cnn(C)c1)S(=O)(=O)c1ccccc1S(=O)(=O)F,98.1
16,O=C1OCCC1N1CC=C(c2c[nH]c3ccccc23)CC1 (stereo not drawn),4.4
17,C=CC(=O)N1CC(c2ccccc2)C1,12.4
18,O=C(CCl)NCCOc1cccc(Cl)c1,17.8
19,O=c1[nH]nc(-c2cccs2)o1,12.1
20,NC(=O)Cc1cc(=O)[nH]c(S)n1,52.6
21,O=C(CCl)c1ccc(NC(=O)c2ccco2)cc1,90.6
22,O=C(CCl)Nc1ccc2[nH]c(=O)[nH]c2c1,34.3
23,CC(=O)NCc1ccc(C(=O)CCl)s1,91.1
24,O=C(CCl)Nc1ccc(F)cc1,25.3
25,N#CC1CC2(CC(=O)N2)C1 (stereo not drawn),5.93
26,CC(CC#N)Sc1ccccc1NC(=O)CCl (stereo not drawn),10.5

row,Compound,Inhibition % [%]
1,C=CC(=O)N1CCOCC1c1c(C)nn(C)c1C (stereo not drawn),12.6
2,N#CC1(NC(=O)CCl)CCC1,20.1
3,Cc1oc(C(=O)O)cc1C(=O)CCl,92.2
4,COC[C@@H]1C[C@H](OC)CN1C(=O)c1c[nH]c(C#N)c1,1.56
5,CCN(C(=O)Cn1cnc(C#N)n1)C1=CCCCC1,6.47
6,O=C(CCl)Nc1ccc2ccccc2c1,55.8
7,CCCC(C#N)NS(=O)(=O)c1cccc(S(=O)(=O)F)c1 (stereo not drawn),96.8
8,CCOc1ccncc1S(=O)(=O)Oc1cccc(F)c1,58.4
9,CN(C)C(=O)c1ccc(CNC(=O)CCl)cc1,2.36
10,N#CCCN(C(=O)CCl)c1ccccc1F,33.7
11,Cn1nccc1C12CCOCC1O2 (stereo not drawn),9.22
12,C=CC(=O)N(C)Cc1cc2ccccc2o1,5.57
13,C=CC(=O)N1CC(S(=O)(=O)N2CCc3ccccc32)C1,3.57
14,O=C(CCl)Nc1cccc(S(=O)(=O)N2CCCC2)c1,7.91
15,C=C(C)Cn1c(C#N)nc(C)c1C,2.82
16,C=CC(=O)N(C)CC(=O)Nc1csc(C)n1,7.47
17,N#CC(=Cc1ccc(O)c(O)c1)c1ccccn1,3.18
18,O=C(CCl)c1cnc(N2CCCCC2)s1,8.03
19,O=S(=O)(F)c1ccc(Nc2ccc(F)cc2)nc1,2.34
20,O=C(O)c1ccc2c(=O)[nH]c(S)nc2c1,11.3
21,CCOC(=O)c1ccccc1NC(=O)CCl,7.46
22,CC(C)CN1CCN(c2ccc(C#N)nc2)C(C)C1=O (stereo not drawn),5.84
23,C=CC(=O)N1CC23CCCCC2(COC3)C1 (stereo not drawn),8.4
24,C=CC(=O)NCc1cccc(C(=O)NC(C)(C)C)c1,9.53
25,CCC(NC(=O)CCl)c1ccc(Cl)cc1 (stereo not drawn),14.1
26,N#Cc1nccn1Cc1cc(F)cc(F)c1,5.08

row,Compound,Inhibition % [%]
1,CC(=O)NCCc1ccc(C(=O)CCl)cc1F,81.3
2,N#Cc1nc(N2CCOCC2)ccc1Cl,8.71
3,Cc1ccc(C=C(C#N)C(N)=O)c(C)c1,4.01
4,Nc1ccc(NC(=O)Oc2ccccc2)cc1,11.2
5,Cc1sc(NC(=O)CCl)c(C#N)c1C,9.37
6,CN(Cc1ccco1)C(=O)CCl,53
7,Cc1nc2ccccc2nc1SC1CCOC1=O (stereo not drawn),70.3
8,O=C(Nc1ccccc1)NN(C(=O)CCl)c1ccccc1,93.5
9,CC(NC(=O)CCl)c1ccc(Cl)cc1 (stereo not drawn),6.77
10,Cn1ccc(NS(=O)(=O)c2cccc(S(=O)(=O)F)c2)n1,97.7
11,Cc1cccc(OCCNC(=O)CCl)c1,12.5
12,C=CC(=O)N(Cc1cccc(C)n1)Cc1cccc(C)n1.O=C(O)C(F)(F)F,8
13,C=CC(=O)N(C)C1CCCc2cccnc21 (stereo not drawn),7.75
14,COc1cc(OC(F)F)ccc1B1OC(C)(C)C(C)(C)O1,-1.65
15,O=C(CCl)c1ccc(CC(=O)N2CCOCC2)s1,7.37
16,Cl.O=C(CCl)N1CCN(Cc2cccs2)CC1,3.64
17,Cc1cc(NC(=O)CCl)no1,3.42
18,CCC(=O)N1CCc2cc(C(=O)CCl)ccc21,3.43
19,O=C(CCl)Nc1ccccc1C(=O)Nc1ccc(F)cc1,6.28
20,Cc1cccc(C)c1N1C(=O)CN=C1S,1.33
21,C=CC(=O)NC1CC(OCC)C12CCCC2 (stereo not drawn),8.99
22,Cc1nc(C)c(C(=O)CCl)o1,95.2
